The whole screen tested about 5,500 compounds, of which about 2,000 (36%) were called active. About 18% were inconclusive and are not listed. No stated cut-off is given here; in the data, active means normalized growth mostly below about 0.91 (no sharp cut-off); inconclusive means no clear call, values can overlap the other calls; inactive means mostly above about 0.92. Some of the results follow.
Assay: chemical genetic growth profiling, strain panel (AID 1159580);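 further: tested at 20 µM; growth read once vehicle control cultures reached saturation at 30 °C; 1 = growth at the plate median or of vehicle wells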
Settings: S. cerevisiae deletion strains, growth OD

Measured: normalized growth

CC1CC2C3CCC4=CC(=O)C=CC4(C)C3(F)C(O)CC2(C)C1(O)C(=O)CO (centres undefined)
inactive: locus YAL040C, strain CLN3, stronger effect = lower value 0.987 | locus YDR363W, strain ESC2, stronger effect = lower value 0.955 | locus YER002W, strain NOP16, stronger effect = lower value 1 | locus YGR078C, strain PAC10, stronger effect = lower value 1.02 | locus YNL175C, strain NOP13, stronger effect = lower value 1.01 | locus YNL197C, strain WHI3, stronger effect = lower value 0.999 | locus YNL224C, strain SQS1, stronger effect = lower value 1.01 | locus YOR083W, strain WHI5 (second series), stronger effect = lower value 1.01

Fc1cc(I)ccc1Nc1ccnc2cc(Cl)ccc12
active: locus YHR030C, strain SLT2, stronger effect = lower value 0.841
inactive: locus YAR019C, strain CDC15, stronger effect = lower value 0.977 | locus YBL105C, strain PKC1, stronger effect = lower value 0.975 | locus YBR135W, strain CKS1, stronger effect = lower value 0.981 | locus YBR136W, strain MEC1, stronger effect = lower value 0.989 | locus YBR160W, strain CDC28, stronger effect = lower value 0.978 | locus YDL017W, strain CDC7, stronger effect = lower value 0.977 | locus YDL028C, strain MPS1, stronger effect = lower value 0.979 | locus YDL101C, strain DUN1, stronger effect = lower value 0.981 | locus YDL108W, strain KIN28, stronger effect = lower value 0.986 | locus YDL132W, strain cdc53, stronger effect = lower value 0.986 | locus YDL214C, strain PRR2, stronger effect = lower value 0.911 | locus YDR052C, strain DBF4, stronger effect = lower value 0.968 | locus YDR054C, strain cdc34, stronger effect = lower value 0.974 | locus YDR226W, strain ADK1, stronger effect = lower value 0.993 | locus YDR477W, strain SNF1, stronger effect = lower value 0.949 | locus YER123W, strain YCK3, stronger effect = lower value 0.901 | locus YER133W, strain GLC7, stronger effect = lower value 0.948 | locus YFL009W, strain cdc4, stronger effect = lower value 0.978 | locus YFL029C, strain CAK1, stronger effect = lower value 0.98 | locus YFR003C, strain YPI1, stronger effect = lower value 0.991 | locus YFR019W, strain FAB1, stronger effect = lower value 0.943 | locus YFR028C, strain CDC14, stronger effect = lower value 0.981 | locus YGR040W, strain KSS1, stronger effect = lower value 0.918 | locus YGR052W, strain FMP48, stronger effect = lower value 1.06 | locus YGR092W, strain DBF2, stronger effect = lower value 0.954 | locus YHR079C, strain IRE1, stronger effect = lower value 1 | locus YHR082C, strain KSP1, stronger effect = lower value 0.974 | locus YHR205W, strain SCH9, stronger effect = lower value 0.93 | locus YIL147C, strain SLN1, stronger effect = lower value 0.981 | locus YJL095W, strain BCK1, stronger effect = lower value 0.939 | locus YJL128C, strain PBS2, stronger effect = lower value 0.978 | locus YJL157C, strain FAR1, stronger effect = lower value 0.954 | locus YJR016C, strain ILV3, stronger effect = lower value 0.975 | locus YJR066W, strain TOR1 (second series), stronger effect = lower value 0.953 | locus YJR066W, strain TOR1, stronger effect = lower value 0.958 | locus YKL048C, strain ELM1, stronger effect = lower value 0.94 | locus YKL067W, strain YNK1, stronger effect = lower value 0.934 | locus YKL101W, strain HSL1, stronger effect = lower value 0.932 | locus YKL193C, strain SDS22, stronger effect = lower value 0.991 | locus YKL203C, strain TOR2, stronger effect = lower value 0.976 | locus YLR113W, strain HOG1, stronger effect = lower value 0.915 | locus YLR133W, strain CKI1, stronger effect = lower value 0.933 | locus YLR403W, strain SFP1, stronger effect = lower value 0.95 | locus YML070W, strain DAK1, stronger effect = lower value 0.933 | locus YMR001C, strain CDC5, stronger effect = lower value 0.985 | locus YMR205C, strain PFK2 (second series), stronger effect = lower value 0.937 | locus YMR277W, strain FCP1, stronger effect = lower value 0.984 | locus YNL006W, strain LST8, stronger effect = lower value 0.998 | locus YNL020C, strain ARK1, stronger effect = lower value 0.912 | locus YNL161W, strain CBK1, stronger effect = lower value 0.983 | locus YNL183C, strain NPR1, stronger effect = lower value 0.957 | locus YNL207W, strain RIO2, stronger effect = lower value 0.984 | locus YNL222W, strain SSU72, stronger effect = lower value 0.996 | locus YNL307C, strain MCK1 (second series), stronger effect = lower value 0.91 | locus YOL078W, strain AVO1, stronger effect = lower value 0.981 | locus YOL136C, strain PFK27, stronger effect = lower value 0.925 | locus YOR061W, strain CKA2, stronger effect = lower value 0.966 | locus YOR119C, strain RIO1, stronger effect = lower value 1.02 | locus YOR231W, strain MKK1, stronger effect = lower value 0.95 | locus YOR329C, strain SCD5, stronger effect = lower value 0.986 | locus YPL031C, strain PHO85, stronger effect = lower value 0.911 | locus YPL153C, strain RAD53, stronger effect = lower value 0.923 | locus YPL204W, strain HRR25, stronger effect = lower value 0.912 | locus YPL209C, strain IPL1, stronger effect = lower value 0.983 | locus YPL256C, strain CLN2, stronger effect = lower value 0.951 | locus YPR025C, strain CCL1, stronger effect = lower value 0.986 | locus YPR106W, strain ISR1, stronger effect = lower value 0.973 | locus YPR111W, strain DBF20, stronger effect = lower value 0.972 | strain NNK1, stronger effect = lower value 0.973 | strain TSCII, stronger effect = lower value 0.982

From PubChem BioAssay AID1159580 (chemical genetic matrix, 2015)
